From PubChem BioAssay (Tox21)
Inconclusive results are not listed. Where a call stands in place of a potency, no number is given. The source made the active and inactive calls. The call rests on the fitted dose curve; in most records, active means well fitted cell-killing curve with a large enough effect in the repeat runs; inconclusive means weak or mixed curves, or effect the other way; inactive means no such curve, though single readings can be large or run the other way.

experiment: qHTS assay for small molecule activators of the heat shock response signaling pathway - cell viability counter screen (AID 743209); settings: HSE-bla HeLa viability, CellTiter-Glo luminescence, 5 h; series mostly up to 62.6 µM; further: nearly all actives have a fitted effect of over 50% in size
Description: U.S. Tox21 Program National Center for Advancing Translational Sciences [NCATS] NIH Chemical Genomics Center [NCGC] U.S. Environmental Protection Agency [EPA] National Institutes of Environmental Health Sciences [NIEHS] National Toxicology Program [NTP] U.S. Food and Drug Administration [FDA] Tox21 Assay Overview: Various chemicals, environmental and physiological stress conditions may lead to the activation of heat shock response/ unfolded protein response (HSR/UPR). There are three heat shock transcription factors (HSFs) (HSF-1, -2, and -4) mediating transcriptional regulation of the human HSR. To identify the compounds that activate HSR signaling, HSE-bla HeLa cell line (Invitrogen, Carlsbad, CA, USA) containing a beta-lactamase reporter gene under the control of the heat shock response elements was used to screen Tox21 10K compound library. The cytotoxicity of the Tox21 compound library against the HSE-bla HeLa cell line was tested in parallel by measuring the cell viability using CellTiter-Glo assay (Promega, Madison, WI) in the same wells.
Tox21 Assay Protocol Summary: The CellSensor HSE-bla HeLa cells (Invitrogen, Carlsbad, CA, USA) were dispensed at 1500 cells/6uL/well into 1536-well black wall/clear bottom plates using a Multidrop combi (Thermo Fisher Scientific, Waltham, MA) dispenser. After the assay plates were incubated at 37 C and 5% CO2 overnight, 23 nL of compounds dissolved in DMSO, positive controls or DMSO only was transferred to the assay plate by a Pintool station (Kalypsys, San Diego, CA). The plates were incubated at 37 C for 5 h. After 1 uL of LiveBLAzerTM B/G FRET substrate was added using a Flying Reagent Dispenser (FRD, Beckman Coulter, Indianapolis, IN, USA), the plates were incubated at room temperature for 2.5 h, and fluorescence intensity was measured by an Envision plate reader (PerkinElmer, Shelton, CT). For cell viability readout that measures cytotoxicity, 3 ul/well of CellTiter-Glo reagent was added into the assay plates using a FRD. After 30 min incubation at room temperature, the luminescence intensity in the plates was measured using a ViewLux (PerkinElmer) plate reader.

Row | Compound | Potency
1 | ClC(Br)Br | inactive
2 | O=P(O)(Oc1ccccc1)Oc1ccccc1 | inactive
3 | Nc1cnn(-c2ccccc2)c(=O)c1Cl | inactive
4 | CC(C)CC(N(C)C)C1(c2ccc(Cl)cc2)CCC1 (stereo not given) | inactive
5 | CS(=O)(=O)c1cc(C(F)(F)F)ccc1C(=O)c1cnoc1C1CC1 | inactive
6 | COC(=O)COc1ccc(Cl)cc1Cl | inactive
7 | N#CC(O)c1ccccc1 (stereo not given) | inactive
8 | Cc1ncc2n1-c1ccc(Cl)cc1C(c1ccccc1F)=NC2 | inactive
9 | C=C(C)[C@@H]1CC=C(C=O)CC1 | inactive
10 | O=C(Oc1ccc(Br)cc1)N1CCN2CCC1CC2 | inactive
11 | CCOP(=S)(OCC)SCSP(=S)(OCC)OCC | inactive
12 | COP(N)(=S)Oc1ccccc1C(=O)OC(C)C (stereo not given) | inactive
13 | NC(=O)O | inactive
14 | CC(=O)[C@H]1CC[C@H]2[C@@H]3CC[C@H]4C[C@H](O)CC[C@]4(C)[C@H]3C(=O)C[C@]12C | inactive
15 | CCCCN(CCCCO)N=O | inactive
16 | NC(=S)C(N)=S | inactive
17 | Clc1ccccc1N1CCNCC1 | inactive
18 | CC(C)COP(=O)(OCC(C)C)OCC(C)C | inactive
19 | CC(=O)Nc1cc([As](=O)(O)O)ccc1O | inactive
20 | CNC(=O)Oc1cccc(C(C)C)c1 | inactive

Row | Compound | Potency
21 | CCN(CC)CCOC(=O)C(C)(c1ccccc1)c1ccccc1 | inactive
22 | CCCCCCI | inactive
23 | CC1(C)COP(Oc2ccccc2)OC1 | inactive
24 | CN1CCN(C(=O)O[C@H]2c3nccnc3C(=O)N2c2ccc(Cl)cn2)CC1 | inactive
25 | CCC(C)n1c(=O)[nH]c(C)c(Br)c1=O (stereo not given) | inactive
26 | CN(C)CCc1ccc(O)cc1 | inactive
27 | CC(C)(C)C(=O)C(Oc1ccc(Cl)cc1)n1cncn1 (stereo not given) | inactive
28 | COc1cc(C[C@@H](C)N)c(OC)cc1C | inactive
29 | CC1(C)CON(Cc2ccccc2Cl)C1=O | inactive
30 | CCS(=O)(=O)C(C)(C)S(=O)(=O)CC | inactive
31 | CSc1nc(N=[N+]=[N-])nc(NC(C)C)n1 | inactive
32 | C#CCN1C(=O)COc2cc(F)c(N3C(=O)C4=C(CCCC4)C3=O)cc21 | inactive
33 | [O]=[Cd] | inactive
34 | ClCC(Cl)Cl | inactive
35 | CN/C(=N\[N+](=O)[O-])NCC1CCOC1 (stereo not given) | inactive
36 | CC(Oc1ccc(Oc2ncc(C(F)(F)F)cc2Cl)cc1)C(=O)O (stereo not given) | inactive
37 | CCCCP(CCCC)CCCC | inactive
38 | c1ccc(N2CCNCC2)cc1 | inactive
39 | CC(=O)CC(c1ccc(Cl)cc1)c1c(O)c2ccccc2oc1=O (stereo not given) | inactive
40 | Fc1cc(Br)ccc1CBr | inactive
